Measurements as given in PubChem BioAssay (NCATS).
Records with an inconclusive call do not appear. Entries that show only a call come without a potency. Unmarked numbers belong to inactive results. Calls of active or inactive are those of the source. Calls come from the whole dose curve; as a rule, active = well fitted cell-killing curve with a large enough effect; inconclusive = small, poorly fitted or top-dose-only effect, or effect the other way; inactive = flat fitted curve, though single readings scatter. Where a SMILES comes first, the peptide text is derived from it. [ ]: non-standard residue; d: D form. ξ: configuration not given here. ξTyr(βOH) = NC(C(=O)O)C(O)c1ccc(O)cc1

The compounds below were run on SKOV3 (assay: Primary qHTS to identify gynecologic anti-cancer compounds using libraries of approved drugs and bioactive compounds (AID 1345084; note: nearly all actives have a fitted effect of over 55% in size)). Details: Gynecologic cancer cell panel viability, ATPlite luminescence, 48 h; series mostly up to 57.5 µM.
Procedure, shortened: (§1)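 ATP-based viability (ATPlite), 1,000 cells/well, 16 h pre-incubation, 48 h compound at 37 C, 5% CO2, 15 min RT before read.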

Compound | Potency | activity change, negative = cytotoxicity
CC1=C2CC(C)(C)CC2C(O)C2=C(C1)C(=O)OC2O (stereo unspecified) | inactive | 
C/C=C(\C)C(=O)OC1C(C)C2(O)C3C=C(C)C(=O)C3CC(CO)=CC2C2C(C)(C)C12OC(C)=O (stereo unspecified) | inactive | 
CC(=O)OC1CC2(C)C(CCC(C)C23Cc2c(O)cc4c(c2O3)CNC4=O)C(C)(C)C1O (stereo unspecified) | inactive | 
COC(=O)C1=COC(OC2OC(CO)C(O)C(O)C2O)C2C(C)CC(=O)C12O (stereo unspecified) | inactive | 
C=C1C2CCC3C(CCC4[C@@]3(C)CCC[C@@]4(C)C(=O)O)(C2)[C@@H]1OC(=O)/C(C)=C\C (stereo partly specified) | inactive | 
C[C@@H]1O[C@@H](O[C@H]2[C@H](O[C@H]3[C@H](O[C@H]4CC[C@@]5(C)C(CC[C@]6(C)C5CC=C5[C@@H]7CC(C)(C)CC(=O)[C@]7(C)CC[C@]56C)[C@@]4(C)CO)O[C@H](C(=O)O)[C@@H](O)[C@@H]3O)O[C@H](CO)[C@H](O)[C@@H]2O)[C@H](O)[C@H](O)[C@H]1O (stereo partly specified) |  | 0.762% [at 11.6 µM]
O=C(O[C@@H]1O[C@H](CO)[C@@H](O)[C@H](O)[C@H]1O)c1ccccc1 | inactive | 
COc1cc(C(CO)C(OC2OC(CO)C(O)C(O)C2O)c2ccc(O)c(OC)c2)ccc1O (stereo unspecified) | inactive | 
N#Cc1ccc(C2CCCc3cncn32)cc1 (stereo unspecified) | inactive | 
CC1(C)CC[C@]2(C(=O)O)CC[C@]3(C)C(=CCC4[C@@]5(C)CC[C@H](O)C(C)(C)C5CC[C@]43C)C2C1 (stereo partly specified) | inactive | 
Cc1onc(-c2ccccc2Cl)c1C(=O)N(C)c1ccc(Cl)cc1 | inactive | 
Cc1ccc(-n2nc(C(C)(C)C)cc2NC(=O)Nc2cc(COc3cccnc3)[nH]n2)cc1 | inactive | 
COC(=O)C1=CO[C@@H](O[C@@H]2O[C@H](CO)[C@@H](O)[C@H](O)[C@H]2O)[C@H]2[C@@H]1C=C[C@]21C=C([C@H](C)OC(=O)/C=C/c2ccc(O[C@@H]3O[C@H](CO)[C@@H](O)[C@H](O)[C@H]3O)cc2)C(=O)O1 | inactive | 
O=C(O)CCc1cc2ccoc2cc1O[C@@H]1O[C@H](CO)[C@@H](O)[C@H](O)[C@H]1O | inactive | 

Each compound was assayed on Tov-21-G in the same assay as above. Details: Gynecologic cancer cell panel viability, ATPlite luminescence, 48 h; series mostly up to 57.5 µM.
Procedure, shortened: as §1

Compound | Potency | activity change, negative = cytotoxicity
CC1=C2CC(C)(C)CC2C(O)C2=C(C1)C(=O)OC2O (stereo unspecified) | inactive | 
C=C1C(O)C(OC(=O)c2ccccc2)C2C(C)(C(=O)O)CCCC2(C)C1CC/C(C)=C\CO (stereo unspecified) | inactive | 
C[C@]1(O)CC[C@@H]2C(C(=O)O)=CO[C@@H](O[C@@H]3O[C@H](COC(=O)/C=C/c4ccc(O)c(O)c4)[C@@H](O)[C@H](O)[C@H]3O)[C@@H]21 | inactive | 
C/C=C(\C)C(=O)OC1C(C)C2(O)C3C=C(C)C(=O)C3CC(CO)=CC2C2C(C)(C)C12OC(C)=O (stereo unspecified) | inactive | 
CC(=O)OC1CC2(C)C(CCC(C)C23Cc2c(O)cc4c(c2O3)CNC4=O)C(C)(C)C1O (stereo unspecified) | inactive | 
C[C@@]1(O)[C@H](O)[C@@H](CO)O[C@H]1n1cnc2c(=O)[nH]c(N)nc21 | inactive | 
COc1ccc(C(=O)NCc2cc(C(C)C)no2)cc1OC1CCN(C)CC1 | inactive | 
O=c1[nH]ccc2nc(-c3ccc(CN4CCC(c5nc(-c6ccccn6)n[nH]5)CC4)cc3)c(-c3ccccc3)cc12 | inactive | 
COC(=O)C1=COC(OC2OC(CO)C(O)C(O)C2O)C2C(C)CC(=O)C12O (stereo unspecified) | inactive | 
CC(=O)O[C@@H]1[C@H](O[C@@H]2O[C@H](CO)[C@@H](O)[C@H](O)[C@H]2O)[C@@H](O[C@@H]2O[C@@H](C)[C@H](O)[C@@H](O[C@@H]3O[C@H](CO)[C@@H](O)[C@H](O)[C@H]3O)[C@H]2O)[C@H](OC(=O)[C@]23CCC(C)(C)C[C@H]2C2=CCC4[C@@]5(C)C[C@H](O)[C@H](O[C@@H]6O[C@H](C(=O)O)[C@@H](O)[C@H](O)[C@H]6O)[C@@](C)(C(=O)O)C5CC[C@@]4(C)[C@]2(C)CC3)O[C@@H]1C (stereo partly specified) |  | 0.569% [at 6.55 µM]
C[C@@H]1O[C@@H](O[C@H]2[C@H](O)[C@@H](O)[C@H](OC(=O)[C@]34CCC(C)(C)C[C@H]3C3=CCC5[C@@]6(C)CC[C@H](O[C@@H]7O[C@H](C(=O)O)[C@@H](O)[C@H](O)[C@H]7O)C(C)(C)C6CC[C@@]5(C)[C@]3(C)CC4)O[C@@H]2CO)[C@H](O)[C@H](O)[C@H]1O (stereo partly specified) |  | -3.13% [at 11.6 µM]
C[C@@H]1O[C@@H](O[C@H]2[C@H](O[C@H]3[C@H](O[C@H]4CC[C@@]5(C)C(CC[C@]6(C)C5CC=C5[C@@H]7CC(C)(C)CC(=O)[C@]7(C)CC[C@]56C)[C@@]4(C)CO)O[C@H](C(=O)O)[C@@H](O)[C@@H]3O)O[C@H](CO)[C@H](O)[C@@H]2O)[C@H](O)[C@H](O)[C@H]1O (stereo partly specified) |  | 5.22% [at 11.6 µM]
O=C(O[C@@H]1O[C@H](CO)[C@@H](O)[C@H](O)[C@H]1O)c1ccccc1 | inactive | 
COc1cc(C(CO)C(OC2OC(CO)C(O)C(O)C2O)c2ccc(O)c(OC)c2)ccc1O (stereo unspecified) | inactive | 
COc1ccc(C2COc3cc(O)ccc3C2)c(O)c1OC (stereo unspecified) | inactive | 
C=C1CCC2[C@@](C)(C(=O)O)CCC[C@@]2(C)[C@@H]1CCc1ccoc1 (stereo partly specified) | inactive | 
CC(C)C1NC(=O)CNC(=O)C2CCCN2C(=O)C(Cc2c[nH]c3ccccc23)NC(=O)CNC(=O)C(C(O)c2ccc(O)cc2)NC(=O)CNC1=O (stereo unspecified) (cyclo(G[ξTyr(βOH)]GWPGV); configuration not given here) | inactive | 
COCCN1CCC(C(=O)NO)(S(=O)(=O)c2ccc(Oc3ccc(OC(F)(F)F)cc3)cc2)CC1 | inactive | 
COc1cc(/C=C/C(=O)O[C@@H]2O[C@H](CO)[C@@H](O)[C@H](O)[C@H]2O)ccc1O | inactive | 

Compound | Potency | activity change, negative = cytotoxicity
C/C(=C\C(=O)C(C)C1CCC2C3=C(CCC21C)C1(C)CCC(=O)C(C)(C)C1(O)CC3)C(C)(C)O (stereo unspecified) | inactive | 
CC(C)CC[C@@H](O)[C@](C)(O)[C@H]1CC[C@@]2(O)C3=CC(=O)[C@@H]4C[C@@H](O)[C@@H](O)C[C@]4(C)[C@H]3CC[C@]12C | inactive | 
Cc1cc(O[C@@H]2O[C@H](COC(=O)CC(=O)O)[C@@H](O)[C@H](O)[C@H]2O)c(C(C)C)cc1O | inactive | 
CC1(C)CC[C@]2(C(=O)O)CC[C@]3(C)C(=CCC4[C@@]5(C)CC[C@H](O)C(C)(C)C5CC[C@]43C)C2C1 (stereo partly specified) | inactive | 
Cc1onc(-c2ccccc2Cl)c1C(=O)N(C)c1ccc(Cl)cc1 | inactive | 
Cc1occc1C(=O)n1ccnc1 | inactive | 
CC(C)/C=C1/NC(=O)C(C(C)C)n2c1nc1c(O)cccc1c2=O (stereo unspecified) | inactive | 
CCN1CCN(C(=O)N[C@@H](C(=O)N[C@@H]2C(=O)N3[C@@H]2SC(C)(C)[C@@H]3C(=O)O)c2ccccc2)C(=O)C1=O | inactive | 
Cc1ccc(-n2nc(C(C)(C)C)cc2NC(=O)Nc2cc(COc3cccnc3)[nH]n2)cc1 | inactive | 
CCCCC(=O)N1c2ccccc2NC2=C(C(=O)CCC2)C1c1ccccc1Cl (stereo unspecified) | inactive | 
OC[C@@]1(O)CO[C@@H](OC[C@H]2O[C@@H](OCc3ccccc3)[C@H](O)[C@@H](O)[C@@H]2O)[C@@H]1O | inactive | 
Cc1ccc(-c2c(-c3nn(C)c4ncnc(N5CCC(N6CCCCC6)C5)c34)cnn2C)cc1 (stereo unspecified) | inactive | 
COC(=O)C1=CO[C@@H](O[C@@H]2O[C@H](CO)[C@@H](O)[C@H](O)[C@H]2O)[C@H]2[C@@H]1C=C[C@]21C=C([C@H](C)OC(=O)/C=C/c2ccc(O[C@@H]3O[C@H](CO)[C@@H](O)[C@H](O)[C@H]3O)cc2)C(=O)O1 | inactive | 
CC1(C)CC[C@]2(C(=O)O[C@@H]3O[C@H](CO[C@@H]4O[C@H](CO[C@@H]5O[C@H](CO)[C@H](O)[C@H](O)[C@H]5O)[C@@H](O)[C@H](O)[C@H]4O)[C@@H](O)[C@H](O[C@@H]4O[C@H](CO)[C@@H](O)[C@H](O)[C@H]4O)[C@H]3O)[C@H](O)C[C@]3(C)C(=CCC4[C@@]5(C)CC[C@H](O[C@@H]6OC[C@@H](O)[C@H](O)[C@H]6O)[C@@](C)(C(=O)O)C5CC[C@]43C)[C@@H]2C1 (stereo partly specified) |  | 9.11% [at 6.55 µM]
O=C(O)CCc1cc2ccoc2cc1O[C@@H]1O[C@H](CO)[C@@H](O)[C@H](O)[C@H]1O | inactive | 
COc1c(O[C@@H]2O[C@H](CO)[C@@H](O)[C@H](O)[C@H]2O)c(CCC(=O)O)cc2ccoc12 | inactive | 
COC(=O)c1cc(OC)cc(OC)c1C(=O)c1c(OC)cc2c(c1O)C1CCC(O)C(C)(O2)O1 (stereo unspecified) | inactive | 
CC(C)=CCC/C(C)=C/CO[C@@H]1O[C@H](CO[C@@H]2O[C@@H](CO)[C@H](O)[C@H]2O)[C@@H](O)[C@H](O)[C@H]1O | inactive | 
